The target in test [1] is Progesterone receptor (Homo sapiens) (UniProt P06401). The test is described as follows: qHTS assay to identify small molecule antagonists of the progesterone receptor (PR) signaling pathway (AID 1346795; active = well fitted inhibition curve with a large enough effect in the signal ratio in the repeat runs, not every such curve was filed as active; the % refers to the signal ratio; note: potency is the fitted concentration of half-maximal effect). The procedure, abridged:
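Read-out is fluorescence from the LiveBLAzer B/G FRET substrate, cleaved by a UAS-controlled beta-lactamase in PR-UAS-bla HEK293T cells after 16 hr exposure to compound plus 1 nM promegestone (final), followed by 2 hr at room temperature.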
For orientation: Quantitative high-throughput screening tests each substance at several concentrations.

Test [2] in a line: qHTS assay to identify small molecule antagonists of the progesterone receptor (PR) signaling pathway - cell viability counter screen (AID 1346798). Note: nearly all actives have a fitted effect of over 50% in size. Note: potency is the fitted concentration of half-maximal effect. The procedure, abridged: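 HEK293T PR-UAS-bla, 2% charcoal-stripped FBS; 4 hr pre-plate; cpd + R5020, 16 h 37C; LiveBLAzer read first; then CellTiter-Glo 30 min RT, luminescence.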
A short description of test [3]: qHTS assay to identify small molecule agonists of the progesterone receptor (PR) signaling pathway - cell viability counter screen (AID 1346799; calls by dose curve; note: nearly all actives have a fitted effect of over 45% in size; note: potency is the fitted concentration of half-maximal effect). The procedure, abridged:
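Luminescence from CellTiter-Glo, added after the beta-lactamase FRET read in the same wells, gave cytotoxicity in PR-UAS-bla HEK293T cells treated with compounds for 16 hr at 37C.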

Test [4] is described as follows: qHTS assay to identify small molecule antagonists of the TGF-beta/Smad signaling pathway - cell viability counter screen (AID 1346824). Note: nearly all actives have a fitted effect of over 50% in size. The gist of the method:
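SBE-bla HEK 293T cells were plated overnight at 37 C, then given compounds in DMSO plus TGF-beta1 (added as 0.25 ng/mL solution) for 5 hr. After the bla read, CellTiter-Glo was added to the same wells and luminescence read after 30 min at room temperature.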

The nature of test [5]: qHTS assay to identify small molecule agonists of the TGF-beta/Smad signaling pathway (AID 1346859; active = well fitted activation curve with a large enough effect in the signal ratio in the repeat runs, not every such curve was filed as active; the % refers to the signal ratio; note: series mostly up to about 77 µM). The gist of the method: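 SBE-bla HEK 293T, 4,000 cells/well, plated o/n; cpd in DMSO, 5 hr, 37 C/5% CO2; B/G FRET substrate 2 hr RT; ex 405, em 460/530 nm.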
Test [6] concerns the target Thyrotropin-releasing hormone receptor (Homo sapiens) (UniProt P34981). The test is described as follows: qHTS assay to identify small molecule antagonists of the thyrotropin-releasing hormone receptor (TRHR) signaling pathway (AID 1346877; active = well fitted inhibition curve with a large enough effect in the repeat runs, not every such curve was filed as active; note: series mostly up to about 51 µM). The gist of the method: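 Kinetic fluorescence (3 min, 1 s resolution) following stimulation with TRH at 1 nM final; HEK293 cells bearing human TRHR; 5 min compound preincubation at RT; concentration-response over 15 points, triplicates.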

Test [7] shares this target. The test is described as follows: qHTS assay to identify small molecule agonists of the thyrotropin-releasing hormone receptor (TRHR) signaling pathway (AID 1346891; calls by dose curve; note: potency is the fitted concentration of half-maximal effect; for activation: series mostly up to about 58 µM). The gist of the method: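 Intracellular calcium rise, read as fluorescence every second for 3 min, served as the agonist signal in dye-loaded HEK293 cells expressing TRHR; each compound ran at 15 concentrations in triplicate.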

Test [8] is described as follows: Human pregnane X receptor (PXR) small molecule agonists, qHTS cell viability counter screen (AID 1346977). Note: nearly all actives have a fitted effect of over 50% in size. Note: potency is the fitted concentration of half-maximal effect. The gist of the method: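 PXR-Luc HepG2, 2,000 cells/well, 5% charcoal-stripped FBS; 5hr settle; cpd 24hr, 37C/5% CO2; CellTiter-Fluor at 23hr, read 1hr later (fluorescence).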
Test [9] in a line: Caspase-3/7 induction in HepG2 cells by small molecules, qHTS assay (AID 1346978). Note: nearly all actives have a fitted effect of over 15% in size. Note: potency is the fitted concentration of half-maximal effect. The gist of the method: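 Wild-type HepG2 cells (2,000/well) were settled 5 h at 37 C, 5% CO2, then exposed to compounds in DMSO for 17 h. Caspase-3/7 activity was read by luminescence 30 min after adding Caspase-Glo 3/7 reagent at room temperature.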
The nature of test [10]: qHTS assay to identify small molecule agonists of the TGF-beta/Smad signaling pathway - cell viability counter screen (AID 1346829). Note: nearly all actives have a fitted effect of over 45% in size. Note: potency is the fitted concentration of half-maximal effect. The procedure, abridged: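 Same-well cytotoxicity: CellTiter-Glo added after the 2 hr room-temperature beta-lactamase substrate step, luminescence measured 30 min later; cells had 5 hr of compound at 37 C.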

Results filed as inconclusive are left out. Active and inactive are the calls of the source. Unless noted, calls come from the whole dose curve; as a rule, active = well fitted curve in the direction sought with a large enough effect in the repeat runs; inconclusive = weak or mixed curves; inactive = no such curve, though single readings can be large; an effect the other way counts as inactive or inconclusive.

Sequence of Thyrotropin-releasing hormone receptor (Homo sapiens) (P34981 whole entry, looked up): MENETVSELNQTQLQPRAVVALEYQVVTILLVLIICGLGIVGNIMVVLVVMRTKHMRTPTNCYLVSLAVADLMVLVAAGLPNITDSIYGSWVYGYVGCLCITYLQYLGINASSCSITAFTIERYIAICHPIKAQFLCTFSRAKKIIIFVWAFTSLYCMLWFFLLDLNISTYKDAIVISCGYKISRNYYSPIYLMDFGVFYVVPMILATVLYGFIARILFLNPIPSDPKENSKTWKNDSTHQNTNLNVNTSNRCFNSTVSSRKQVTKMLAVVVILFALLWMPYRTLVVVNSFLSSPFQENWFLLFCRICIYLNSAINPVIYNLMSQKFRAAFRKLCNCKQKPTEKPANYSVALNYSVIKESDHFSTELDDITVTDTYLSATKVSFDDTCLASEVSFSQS
Sequence of Progesterone receptor (Homo sapiens) (P06401 whole entry, looked up): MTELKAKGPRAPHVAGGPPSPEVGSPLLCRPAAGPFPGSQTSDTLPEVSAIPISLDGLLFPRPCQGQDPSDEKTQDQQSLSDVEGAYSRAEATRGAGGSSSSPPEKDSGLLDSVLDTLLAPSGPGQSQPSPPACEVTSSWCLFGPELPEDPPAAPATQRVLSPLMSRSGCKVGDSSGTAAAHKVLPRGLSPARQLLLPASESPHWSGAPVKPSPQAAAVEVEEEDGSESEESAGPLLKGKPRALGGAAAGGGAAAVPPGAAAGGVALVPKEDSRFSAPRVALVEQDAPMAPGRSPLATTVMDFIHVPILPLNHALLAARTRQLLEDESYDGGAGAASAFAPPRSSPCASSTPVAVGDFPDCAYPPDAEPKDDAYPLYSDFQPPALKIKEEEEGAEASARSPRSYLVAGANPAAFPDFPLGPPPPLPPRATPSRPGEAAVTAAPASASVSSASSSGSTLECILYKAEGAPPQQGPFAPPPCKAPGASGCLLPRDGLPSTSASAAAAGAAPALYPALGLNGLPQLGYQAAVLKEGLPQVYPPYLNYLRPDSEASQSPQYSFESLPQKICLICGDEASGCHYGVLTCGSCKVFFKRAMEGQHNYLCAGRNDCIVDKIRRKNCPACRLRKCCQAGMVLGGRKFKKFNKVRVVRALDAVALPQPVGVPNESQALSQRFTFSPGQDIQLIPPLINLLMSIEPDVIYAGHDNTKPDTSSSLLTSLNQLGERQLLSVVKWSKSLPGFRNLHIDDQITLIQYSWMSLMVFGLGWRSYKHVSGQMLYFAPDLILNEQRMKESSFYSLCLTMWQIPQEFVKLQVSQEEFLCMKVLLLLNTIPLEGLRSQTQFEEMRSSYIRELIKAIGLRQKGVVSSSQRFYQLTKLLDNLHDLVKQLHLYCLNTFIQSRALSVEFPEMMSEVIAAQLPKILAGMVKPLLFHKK

Take `COc1ccc(-c2ccc3cc(C(=O)O)ccc3c2)cc1C12CC3CC(CC(C3)C1)C2`: the Potency result in test [1], in [2], in test [3], in test [4], in test [5] and in test [6] was “inactive” each time. The Potency entry in test [7], in test [8] and in test [9] was “inactive” each time.
For the molecule `CC(C)=CCOc1ccc(/C=C/C(=O)c2ccc(OCC=C(C)C)cc2OCC(=O)O)cc1`, the Potency in test [1] was 26.6 µM (active). In addition, the Potency result in test [2], in test [3], in [4], in [10], in test [6] and in test [7] was “inactive” in each case. The Potency entry in test [8] and in [9] was “inactive” in each case.
Consider `On1ccccc1=S`, for which the Potency was 0.539 µM (active) in [1]; 0.605 µM (active) in test [2]; 0.959 µM (active) in [3]; 0.762 µM (active) in test [8]; 1.71 µM (active) in test [9]. Besides, the Potency entry in test [4], in test [10], in [5], in [6] and in test [7] was “inactive” throughout.
Turning to `CCCC/C=C/CCCCO`, the Potency result in test [1], in test [2], in [3], in test [4], in [10] and in [6] was “inactive” in each case. Further, the Potency entry in test [7], in test [8] and in [9] was “inactive” in each case.
As for `Clc1ccc2nsnc2c1NC1=NCCN1`, the Potency result in test [1], in [2], in test [3], in test [4], in test [10] and in test [5] was “inactive” in each case. Besides, the Potency result in test [8] and in test [9] was “inactive” in each case.
Consider `CCN(C(=O)N(CC)c1ccccc1)c1ccccc1`, for which the Potency in test [1] is 30.6 µM (active). Further, the Potency entry in test [2], in test [3], in test [4], in test [10], in [5] and in test [6] was “inactive” throughout. The Potency result in [7], in test [8] and in test [9] was “inactive” throughout.
With `Cc1ccc(O)c(C(C)(C)C)c1`, the Potency result in test [1], in [2], in test [3], in test [4], in [10] and in [5] was “inactive” in each case. Moreover, the Potency entry in [8] was “inactive”. In test [9], the Potency is 61 µM (active).
For `CCC(C)(C)C1CCCCC1OC(C)=O` (stereo not given), the Potency result in test [1], in test [2], in test [3], in [4], in test [10] and in test [5] was “inactive” each time. Also, the Potency entry in test [6], in test [7], in [8] and in test [9] was “inactive” in each case.
Take `COC(=O)C1=C(C)NC(C)=C(C(=O)OCCc2ccc(N3CCN(C(c4ccccc4)c4ccccc4)CC3)cc2)C1c1cccc([N+](=O)[O-])c1` (stereo not given): the Potency entry in test [1], in test [2], in test [3], in test [4], in [10] and in test [5] was “inactive” in each case. Also, the Potency result in test [8] and in test [9] was “inactive” each time.
In the case of `NNC(=O)c1cccc(C(=O)NN)c1`, the Potency entry in test [1], in test [2], in test [3], in test [4], in test [10] and in test [5] was “inactive” throughout. Further, the Potency entry in [6], in [7], in test [8] and in test [9] was “inactive” each time.
With `Cc1cccc(S(=O)(=O)O)c1C`, the Potency result in [1], in test [2], in test [3], in test [4], in test [10] and in test [5] was “inactive” each time. Moreover, the Potency result in test [6], in [7], in test [8] and in test [9] was “inactive” each time.
Regarding `Oc1ccc2c(c1)-c1ccccc1C2`, the Potency in test [1] is 17.2 µM (active). Also, the Potency entry in [2], in test [3], in test [4], in test [10], in [5] and in test [6] was “inactive” each time. The Potency entry in [7], in test [8] and in test [9] was “inactive” each time.
As to `C[C@H]1[C@H]2CC[C@H]3[C@@H]4CC=C5C[C@@H](N(C)C)CC[C@]5(C)[C@H]4CC[C@]23CN1C`, the Potency result in test [1], in test [2], in [3], in test [4], in test [10] and in [5] was “inactive” each time. Besides, the Potency entry in test [6], in [7] and in [9] was “inactive” throughout.
As to `CC1=NC(C)OC1C` (stereo not given), the Potency result in [1], in test [2], in test [3], in test [4], in [10] and in test [6] was “inactive” throughout. The Potency result in test [7], in test [8] and in [9] was “inactive” in each case.
With `CNCc1cc(F)ccc1Oc1ccc(Cl)c(Cl)c1`, the Potency was 61.1 µM (active) in [1], 34.7 µM (active) in [7] and 61.1 µM (active) in test [8]. For the same molecule, the Potency entry in test [2], in test [3], in [4], in test [10] and in test [5] was “inactive” in each case.
Regarding `O=C1C=CC(=O)N1c1ccc(Cc2ccc(N3C(=O)C=CC3=O)cc2)cc1`, the Potency entry in test [1], in test [2], in test [3], in test [4], in test [5] and in test [7] was “inactive” throughout. The Potency entry in test [9] was “inactive”. Further, the Potency in test [10] is 61.6 µM (active); in test [8] it was 61.1 µM (active).
Turning to `Oc1ccc(N=Nc2ccccc2)cc1`, the Potency in test [1] was 19.6 µM (active). The Potency result in [2], in test [3], in test [4], in [10], in [5] and in [6] was “inactive” in each case. Further, the Potency result in test [7] and in test [9] was “inactive” throughout.
`COc1cc(-c2ccc(N=C=O)c(OC)c2)ccc1N=C=O`: the Potency entry in test [1], in test [2], in test [3], in test [4], in [10] and in test [5] was “inactive” throughout. Also, the Potency entry in test [6], in test [7], in test [8] and in [9] was “inactive” throughout.
For the molecule `C/C(=C(/OCCOc1ccc(Cl)cc1)c1ccc(Cl)cc1Cl)n1ccnc1`, the Potency is 8.41 µM (active) in [1], 13.3 µM (active) in [2] and 16.8 µM (active) in test [3]. For the same molecule, the Potency result in test [4], in [10], in test [5] and in [9] was “inactive” each time.
Take `CN1CCN(CCC(=O)N2c3ccccc3Sc3ccc(C(F)(F)F)cc32)CC1`: the Potency is 26.6 µM (active) in [1], 18.8 µM (active) in test [2], 23.7 µM (active) in [3] and 26.6 µM (active) in [8]. In addition, the Potency entry in test [4], in test [10], in [5], in [6] and in [7] was “inactive” each time.
`COc1cccc(N)c1`: the Potency result in test [1], in test [2], in test [3], in test [4], in [10] and in test [5] was “inactive” in each case. The Potency entry in test [6], in test [7] and in test [9] was “inactive” in each case.
